Bioassay records deposited in PubChem BioAssay by several laboratories.
phage Ecoli inh: growth loss of phage-infected E. coli, primary screen, RecBCD inhibitor project, absorbance, with phage, HTS. 360,000 compounds, 0.26% hits. inhibition, % at 11.9 µM; in the data active means inhibition above about 11%
E coli growth-1: E. coli V3065 growth inhibition, primary screen, counter-screen for AddAB inhibitor project, absorbance, OD600; 18 h; 330,000 compounds, 0.27% hits; inhibition, % at 11.9 µM; AID 449728, 2010;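 active means inhibition above the campaign's mean inhibition across all tested compounds plus 3 SD, cut at about 9.9% in these data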;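 further: uninfected addAB+ strain grown without phage in ampicillin broth; 0% = DMSO wells and 100% = ciprofloxacin 0.95 µg/ml wells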
PfHsp90 set2: growth inhibition of PfHsp90-expressing yeast, primary screen, antimalarial PfHsp90 inhibitor project, S. cerevisiae, BacTiter-Glo luminescence, single point, set 2; AID 504621, 2011; inhibition, % at 9.4 µM; BacTiter-Glo ATP, 48 h; yeast lacking PDR1 and PDR3 efflux regulators; 310,000 compounds, 0.32% hits;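 active means every replicate shows inhibition above about 80%, whatever the replicate mean, limit read from the data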;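 further: 0% = DMSO neutral controls and 100% = 20 µM radicicol positive controls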
AddAB inh: growth inhibition of E. coli expressing H. pylori AddAB, primary screen, AddAB inhibitor project, absorbance; inhibition, % at 11.9 µM; AID 435030, 2010; 330,000 compounds, 0.29% hits; in the data active means inhibition above about 12%;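 further: 0% = vehicle wells of infected cells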
Tat transport: E. coli Tat export inhibitors, primary screen, MC4100, TorA-mCherry reporter, fluorescence, single point; inhibition, % at 10 µM; 340,000 compounds, 0.036% hits;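 active means mean replicate inhibition at least 50% and at least half of replicates individually reaching 50%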;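 further: exported cargo escapes ClpAP degradation while cytoplasmic cargo is degraded and loses fluorescence; 0% = median of neutral control wells and 100% = median of NaSCN control wells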
E coli growth-2: E. coli growth inhibition, primary screen, OD600; Escherichia coli growth, 23 h; hits give low values; OD600 absorbance (test concentration not listed); 330,000 compounds, 0.21% hits; AID 1053175, 2014;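 active means OD600 absorbance below the run mean of sample wells minus 3.6 SD, in any replicate, cut at about 0.56 in these data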
AddAB conf: growth loss of phage-infected E. coli expressing H. pylori AddAB, confirmation, AddAB inhibitor project, absorbance, E. coli V3065, T4 phage, triplicate; 880 compounds, 64% hits; inhibition, % at 11.9 µM; shares compounds with AddAB inh; OD; T4 phage with gene 2 nonsense mutations;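 active means mean inhibition above a set limit taken from the earlier primary screen, cut at about 13% in these data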;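 further: higher means less bacterial growth since AddAB block lets phage replicate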
RecBCD counter: growth loss of RecBCD+ E. coli with mutant T4 phage, counter-screen for AddAB inhibitor project, absorbance, V66 E. coli; 880 compounds, 73% hits; OD growth; inhibition, % at 11.9 µM; shares compounds with AddAB inh;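 active means mean inhibition above the mean of solvent-only control wells plus 3 SD, cut at about 4% in these data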;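 further: optical density read after an 18 h incubation at 37 °C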
bact viab count: bacterial viability inhibition counter-screen, confirmation, counter-screen for AddAB inhibitor project, absorbance. shares compounds with AddAB inh. absorbance (AddAB counterscreen). inhibition, % at 11.9 µM. 880 compounds, 35% hits. AID 488956, 2010; in the data active means inhibition above about 25%
Numbers without * were called inactive; / = no result given. Hits are enriched below; roughly 0.69% of the tested compounds scored in any of these assays.

SMILES	phage Ecoli inh	E coli growth-1	PfHsp90 set2	AddAB inh	Tat transport	E coli growth-2	AddAB conf	RecBCD counter	bact viab count
N/C(=N\OC(=O)c1ccc(Br)o1)c1cccnc1	1.7	-0.3	-10.5	-0.3	-2.7	0.688	/	/	/
COc1ccccc1NS(=O)(=O)c1cccc(C(=O)NN=C(C)c2ccc3c(c2)OCCO3)c1	/	/	/	/	/	0.688	/	/	/
CCCNC(=O)c1cccc(Cn2cc(Br)c([N+](=O)[O-])n2)c1	6.1	11.2*	13.8	15.3*	7.0	0.678	30.9*	3.4	32.0*
Cc1ccc(NC(=S)NN=Cc2ccc([N+](=O)[O-])s2)cc1	/	/	/	/	/	0.67	/	/	/
Cc1ccc(Nc2cc(C)nn2-c2nc(C)cc(C)n2)cc1	-0.5	0.6	-25.2	-0.3	-4.0	0.702	/	/	/
O=C(NN=Cc1ccc([N+](=O)[O-])o1)c1cn(-c2ccccc2)nc1-c1ccccc1	/	/	/	/	/	0.684	/	/	/
COc1ccc(C(C[N+](=O)[O-])C2(c3ccc(OC)c(OC)c3)C(=O)c3ccccc3C2=O)cc1 (configuration not stated)	/	-1.3	104.7*	7.1	-19.7	/	/	/	/
CC1(C(=O)N/N=C/c2ccccc2)CC1(Br)Br (configuration not stated)	-3.4	97.4*	4.1	97.0*	1.5	/	-1.8	-0.5	-3.8
Cn1cccc1-c1cc(C(=O)NN=CC=Cc2ccccc2)[nH]n1	/	/	/	/	/	0.645	/	/	/
CCOc1ccc(C2Nc3cccc4cccc(c34)N2)cc1OC	2.6	1.7	3.4	1.8	-2.3	0.555*	/	/	/
CCCCCCCCCCn1c2c(c(=N)c3c1CCC3)CCC2	8.0	8.2	6.6	4.9	0.8	0.224*	/	/	/
CCc1ccc(OCC(=O)NNC(=S)NC(=O)C2CC2)c(Br)c1	-1.7	/	107.6*	/	-9.5	0.679	/	/	/
Cc1cccc(-n2c(C)cc(C=NNC(N)=S)c2C)c1	/	/	/	/	/	0.693	/	/	/
COc1ccccc1/C=C1\SC(=S)N(CCC(=O)NNC(=O)c2ccccc2O)C1=O	/	18.2*	29.2	19.6*	0.1	0.751	15.4*	18.7*	13.9
NC(=O)C1CCN(C2CC(=O)N(c3cccc(F)c3)C2=O)CC1 (configuration not stated)	1.1	0.4	-58.1	2.2	1.1	0.657	/	/	/
CC(C)Cc1ccc(CN2CCCC(NC(=O)c3ccoc3)C2)cc1 (configuration not stated)	3.7	12.9*	16.6	13.5*	-3.8	0.614	10.3	5.4*	9.2
CC1=NN(C(=O)c2ccc(Cn3ccc([N+](=O)[O-])n3)cc2)C(O)(C(F)(F)F)C1 (configuration not stated)	4.8	6.7	34.3	14.3*	5.3	0.727	2.8	1.4	-0.8
COc1ccc(NC(=O)c2cccc(Cn3cc(Br)c([N+](=O)[O-])n3)c2)c(C)c1	2.0	-1.6	/	1.7	-17.6	0.642	/	/	/
N/C(Cc1ccc(Cl)c(Cl)c1)=N\OC(=O)c1ccc(Br)o1	-0.1	1.0	94.6*	5.9	-14.7	0.666	/	/	/
O=C(/C=C/c1cccc(Cl)c1)c1ccc([N+](=O)[O-])o1	4.8	6.5	107.8*	8.5	-5.5	/	/	/	/
O=C(NCC1CC1(Cl)Cl)Nc1ccc(Cl)c(Cl)c1 (configuration not stated)	8.9	6.3	-5.1	12.6*	-5.4	0.428*	11.8	13.1*	2.1
CCc1nnc(NS(=O)(=O)c2ccc(N/C=C/C(=O)c3ccc(C)cc3)cc2)s1	3.7	10.8*	-4.7	17.0*	-6.8	/	0.5	0.8	0.9
NC(=O)SCC(=O)Nc1ccc(Cl)cc1	-0.2	5.8	5.9	2.6	-1.6	0.534*	/	/	/
CCSc1nsc(NC(=O)Nc2ccccc2F)n1	5.8	4.0	3.2	-1.7	-2.1	0.587	/	/	/
O=C(NCc1cccnc1)Nc1ccc(Cl)c(Cl)c1	1.2	1.6	20.6	3.9	-5.0	0.589	/	/	/
SMILES	phage Ecoli inh	E coli growth-1	PfHsp90 set2	AddAB inh	Tat transport	E coli growth-2	AddAB conf	RecBCD counter	bact viab count
CC(=NN=Cc1cccc(F)c1)c1nnn(-c2nonc2N)c1C	/	/	/	/	/	0.686	/	/	/
S=C(NCc1ccccc1)NCc1ccc(CNC(=S)NCc2ccccc2)cc1	2.0	-0.2	-4.0	1.5	-6.7	0.692	/	/	/
CN(Cc1c(C(=O)NN=Cc2cccs2)nnn1-c1nonc1N)c1ccccc1	/	/	/	/	/	0.671	/	/	/
CCOc1ccc(S(=O)(=O)NCc2ccccn2)c(C)c1C	1.0	-1.3	93.2*	1.0	11.9	0.692	/	/	/
Cc1ccnc(N/C=C(/NC(=O)c2ccccc2)C(=O)NN=Cc2ccc(Cl)cc2)n1	/	/	/	/	/	0.661	/	/	/
COc1cc2cccc(OC)c(=O)c2c(O)c1OC	5.8	-1.2	15.3	0.5	-0.8	0.739	/	/	/
CCN1CCCC1CN(Cc1cc2ccc(C)cc2[nH]c1=O)C(=S)Nc1ccc(F)cc1 (configuration not stated)	2.8	2.0	94.5*	-0.8	4.4	0.658	/	/	/
CCOc1ccc(C=NNC(=O)C(OC)c2ccccc2)cc1 (configuration not stated)	/	/	/	/	/	0.705	/	/	/
CC(=NNC(=O)Cn1nc(C)c([N+](=O)[O-])c1C)c1ccco1	/	/	/	/	/	0.649	/	/	/
CC(C)Cc1ccc(CN2CCCC(NC(=O)c3ccnn3C)C2)cc1 (configuration not stated)	1.2	-0.8	2.1	-0.4	9.2	0.663	/	/	/
CC(=O)Nc1ccc(C(=O)NN=Cc2ccccc2OCc2ccccc2)cc1	/	/	/	/	/	0.683	/	/	/
C=CCNc1nc(Nc2ccc([N+](=O)[O-])cc2)nc(N2CCCC2)n1	2.3	-0.7	-47.5	1.8	4.5	0.716	/	/	/
CCn1cc(C(=O)O)c(=O)c2cnc(N3CCN(C(=S)NC(=O)c4ccc(Br)cc4)CC3)nc21	/	1.2	/	3.1	/	0.462*	/	/	/
